Calls of active or inactive are those of the source.

For 5 compounds, composite z-score and z-score results are on record in PubChem BioAssay.

A short description of test [1]: small molecules captured by biotinylated probe aFSTL3 – biochemical, small-molecule microarray, fluorescence 635/667, stem cell growth factor project, primary screen (AID 1064).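 Note: measures binding of the biotinylated anti-FSTL3 antibody to printed compounds.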 The note with it: higher = more signal.
Test [2] can be described thus: binders from COS7 lysate, DM2A8 probe, primary screen, torsin A project, cell lysate, small-molecule microarray, fluorescence 635/667 (AID 1065). The following applies: higher = more signal, COS7 lysate expressing mutant human TOR1A.
The nature of test [3]: small molecules captured by biotinylated probe aFGF2 – biochemical, small-molecule microarray, fluorescence 635/667, stem cell growth factor project, primary screen (AID 1067).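 Note: measures binding of biotinylated aFGF2 protein to printed compounds on slides; z-score merges feature fluorescence and signal-to-noise across triplicate slides.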 The following applies: higher = more signal.
A short description of test [4]: small molecules captured by biotinylated probe aFGF10 – biochemical, small-molecule microarray, fluorescence 635/667, stem cell growth factor project, primary screen (AID 1071).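 Note: score merges 667 nm spot intensity and signal to noise from triplicate slides.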 The note with it: higher = more signal.
Test [5] deals with Neurogenic locus notch homolog protein 2 (Homo sapiens) (UniProt Q04721). The experiment in a line: small molecules binding Notch2 protein – biochemical, small-molecule microarray, 635 nm fluorescence, stem cell growth factors, primary screen (AID 1073). The note with it: higher = more signal.
Test [6] concerns the target Pro-neuregulin-1, membrane-bound isoform (Homo sapiens) (UniProt Q02297). The experiment in a line: small molecules binding neuregulin-1 protein – biochemical, small-molecule microarray, fluorescence 635/667, psychiatric disease protein project, primary screen (AID 1075).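 Note: score combines 667 nm spot fluorescence with signal to noise.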 The note with it: NRG1 binding, 635 nm fluorescence, higher = more signal.
In test [7] the test system is Neuregulin-1 EGF-like domain. The experiment in a line: small molecules binding NRG1 EGF domain – biochemical, small-molecule microarray, 635 nm fluorescence, primary screen (AID 1081).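 Note: binding of the protein to compounds printed on small-molecule microarray slides.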 The note with it: higher = more signal.
The nature of test [8]: FRG1 expression reporter modulators in myotubes – cell-based, C2C12 myotubes, firefly/Renilla luciferase, luminescence, FRG1 inhibition for FSHD, primary screen (AID 1084). The note with it: FRG1 promoter luciferase, higher = more signal, called active from +8 up or from −8 down.
Test [9] in a line: small molecules captured by biotinylated probe aFST – biochemical, small-molecule microarray, fluorescence 635/667, stem cell growth factor project, primary screen (AID 1086).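 Note: score merges 667 nm fluorescence with signal-to-noise of each printed compound spot.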 The following applies: higher = more signal.
The nature of test [10]: binders of probe aHhip on microarray, primary screen, stem cell growth factor project, biochemical, small-molecule microarray, fluorescence 635/667 (AID 1087).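 Note: score merges spot fluorescence at 667nm with spot signal to noise ratio.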 The following applies: higher = more signal.
Test [11] relates to PRMT1 (protein arginine N-methyltransferase 1). Put plainly: small molecules binding arginine methyltransferase PRMT1 – biochemical, small-molecule microarray, 635 nm fluorescence, primary screen (AID 1088).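 Note: binding of Prmt1 protein to compounds spotted on small-molecule microarray slides.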 The note with it: higher = more signal.
Test [12] in a line: growth effects on S. cerevisiae YJM789 – YJM789 clinical isolate, OD600, 24 h, basal, primary screen (AID 1089).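 Note: growth of clinical yeast isolate S. cerevisiae YJM 789 seeded 1000 cells per well; test concentration not given here.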 The note with it: higher = more signal, called active from +8 up or from −8 down.
Test [13] is described as follows: S. pombe growth modifiers, basal conditions – strain 972, OD600, 24 h, no modulator, primary screen (AID 1090).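 Note: basal condition with compound alone and no growth modifier present; test concentration not given here.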 The note with it: S. pombe 972 growth, higher = more signal, called active from +8 up or from −8 down.
The nature of test [14]: budding yeast growth modifiers under rapamycin – strain BY4716, OD600, 96 h, primary screen (AID 1091). Note: test concentration not given here. The following applies: S. cerevisiae BY4716 + rapamycin, higher = more signal, called active from +8 up or from −8 down.
Test [15] concerns the target Torsin-1A-interacting protein 2 (Homo sapiens) (UniProt Q8NFQ8). Put plainly: small molecules binding lysate-expressed LULL1 – cell lysate, human LULL1 lysate, 635/667 nm fluorescence, primary screen (AID 1092).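 Note: probe is lysate of COS7 cells overexpressing human LULL1; score merges per-feature 667 nm fluorescence with signal-to-noise.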 The following applies: small-molecule microarray, hLULL1 lysate binding, 635 nm fluorescence; higher = more signal.
A short description of test [16]: optical density change of DRC41 E. coli – strain DRC41, OD650, 24 h, E. coli filamentation project, primary screen (AID 1093).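 Note: MC1000 strain lacking acrAB efflux and sulA so SOS filamentation is blocked; test concentration not given here.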 The following applies: E. coli DRC41 growth, higher = more signal, called active from +8 up or from −8 down.
The nature of test [17]: probe aLefty2 binding to arrayed compounds – biochemical, biotinylated probe, 635/667 nm fluorescence, primary screen (AID 1094).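 Note: score merges spot fluorescence near 667 nm with spot signal-to-noise ratio.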 The following applies: small-molecule microarray, higher = more signal.
Test [18] relates to Noggin (protein binding on small-molecule microarray). The experiment in a line: small molecules binding Noggin protein – biochemical, 635/667 nm fluorescence, primary screen (AID 1095).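 Note: score merges 667 nm feature fluorescence with signal to noise over triplicate slides.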 The note with it: 635 nm fluorescence, higher = more signal.
Test [19] deals with Neurogenic locus notch homolog protein 3 (Homo sapiens) (UniProt Q9UM47). The experiment in a line: small molecules binding NOTCH3 protein – biochemical, 635/667 nm fluorescence, primary screen (AID 1096). The note with it: small-molecule microarray, 635 nm fluorescence, higher = more signal.
A short description of test [20]: probe aEGFR binding to arrayed compounds – biochemical, biotinylated probe, 635/667 nm fluorescence, primary screen (AID 1097).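 Note: probe is a biotinylated anti-EGFR antibody binding compounds printed on slides; score combines fluorescence near 667 nm and signal to noise of each spot.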 The following applies: small-molecule microarray, higher = more signal.

Chain of Torsin-1A-interacting protein 2 (Homo sapiens) (Q8NFQ8 whole entry, looked up): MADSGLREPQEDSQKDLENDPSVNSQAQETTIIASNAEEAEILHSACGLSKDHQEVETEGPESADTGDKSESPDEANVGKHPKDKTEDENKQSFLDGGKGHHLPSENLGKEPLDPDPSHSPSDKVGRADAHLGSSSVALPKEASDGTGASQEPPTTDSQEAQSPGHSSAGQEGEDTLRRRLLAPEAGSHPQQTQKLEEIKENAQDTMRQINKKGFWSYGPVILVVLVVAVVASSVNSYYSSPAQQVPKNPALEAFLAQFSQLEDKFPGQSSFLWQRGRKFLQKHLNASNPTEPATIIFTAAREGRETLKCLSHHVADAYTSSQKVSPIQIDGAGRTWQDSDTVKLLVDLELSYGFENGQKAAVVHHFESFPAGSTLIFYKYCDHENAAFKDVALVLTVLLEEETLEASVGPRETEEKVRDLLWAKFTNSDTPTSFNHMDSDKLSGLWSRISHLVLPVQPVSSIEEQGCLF
Chain of Neurogenic locus notch homolog protein 3 (Homo sapiens) (Q9UM47 whole entry, looked up): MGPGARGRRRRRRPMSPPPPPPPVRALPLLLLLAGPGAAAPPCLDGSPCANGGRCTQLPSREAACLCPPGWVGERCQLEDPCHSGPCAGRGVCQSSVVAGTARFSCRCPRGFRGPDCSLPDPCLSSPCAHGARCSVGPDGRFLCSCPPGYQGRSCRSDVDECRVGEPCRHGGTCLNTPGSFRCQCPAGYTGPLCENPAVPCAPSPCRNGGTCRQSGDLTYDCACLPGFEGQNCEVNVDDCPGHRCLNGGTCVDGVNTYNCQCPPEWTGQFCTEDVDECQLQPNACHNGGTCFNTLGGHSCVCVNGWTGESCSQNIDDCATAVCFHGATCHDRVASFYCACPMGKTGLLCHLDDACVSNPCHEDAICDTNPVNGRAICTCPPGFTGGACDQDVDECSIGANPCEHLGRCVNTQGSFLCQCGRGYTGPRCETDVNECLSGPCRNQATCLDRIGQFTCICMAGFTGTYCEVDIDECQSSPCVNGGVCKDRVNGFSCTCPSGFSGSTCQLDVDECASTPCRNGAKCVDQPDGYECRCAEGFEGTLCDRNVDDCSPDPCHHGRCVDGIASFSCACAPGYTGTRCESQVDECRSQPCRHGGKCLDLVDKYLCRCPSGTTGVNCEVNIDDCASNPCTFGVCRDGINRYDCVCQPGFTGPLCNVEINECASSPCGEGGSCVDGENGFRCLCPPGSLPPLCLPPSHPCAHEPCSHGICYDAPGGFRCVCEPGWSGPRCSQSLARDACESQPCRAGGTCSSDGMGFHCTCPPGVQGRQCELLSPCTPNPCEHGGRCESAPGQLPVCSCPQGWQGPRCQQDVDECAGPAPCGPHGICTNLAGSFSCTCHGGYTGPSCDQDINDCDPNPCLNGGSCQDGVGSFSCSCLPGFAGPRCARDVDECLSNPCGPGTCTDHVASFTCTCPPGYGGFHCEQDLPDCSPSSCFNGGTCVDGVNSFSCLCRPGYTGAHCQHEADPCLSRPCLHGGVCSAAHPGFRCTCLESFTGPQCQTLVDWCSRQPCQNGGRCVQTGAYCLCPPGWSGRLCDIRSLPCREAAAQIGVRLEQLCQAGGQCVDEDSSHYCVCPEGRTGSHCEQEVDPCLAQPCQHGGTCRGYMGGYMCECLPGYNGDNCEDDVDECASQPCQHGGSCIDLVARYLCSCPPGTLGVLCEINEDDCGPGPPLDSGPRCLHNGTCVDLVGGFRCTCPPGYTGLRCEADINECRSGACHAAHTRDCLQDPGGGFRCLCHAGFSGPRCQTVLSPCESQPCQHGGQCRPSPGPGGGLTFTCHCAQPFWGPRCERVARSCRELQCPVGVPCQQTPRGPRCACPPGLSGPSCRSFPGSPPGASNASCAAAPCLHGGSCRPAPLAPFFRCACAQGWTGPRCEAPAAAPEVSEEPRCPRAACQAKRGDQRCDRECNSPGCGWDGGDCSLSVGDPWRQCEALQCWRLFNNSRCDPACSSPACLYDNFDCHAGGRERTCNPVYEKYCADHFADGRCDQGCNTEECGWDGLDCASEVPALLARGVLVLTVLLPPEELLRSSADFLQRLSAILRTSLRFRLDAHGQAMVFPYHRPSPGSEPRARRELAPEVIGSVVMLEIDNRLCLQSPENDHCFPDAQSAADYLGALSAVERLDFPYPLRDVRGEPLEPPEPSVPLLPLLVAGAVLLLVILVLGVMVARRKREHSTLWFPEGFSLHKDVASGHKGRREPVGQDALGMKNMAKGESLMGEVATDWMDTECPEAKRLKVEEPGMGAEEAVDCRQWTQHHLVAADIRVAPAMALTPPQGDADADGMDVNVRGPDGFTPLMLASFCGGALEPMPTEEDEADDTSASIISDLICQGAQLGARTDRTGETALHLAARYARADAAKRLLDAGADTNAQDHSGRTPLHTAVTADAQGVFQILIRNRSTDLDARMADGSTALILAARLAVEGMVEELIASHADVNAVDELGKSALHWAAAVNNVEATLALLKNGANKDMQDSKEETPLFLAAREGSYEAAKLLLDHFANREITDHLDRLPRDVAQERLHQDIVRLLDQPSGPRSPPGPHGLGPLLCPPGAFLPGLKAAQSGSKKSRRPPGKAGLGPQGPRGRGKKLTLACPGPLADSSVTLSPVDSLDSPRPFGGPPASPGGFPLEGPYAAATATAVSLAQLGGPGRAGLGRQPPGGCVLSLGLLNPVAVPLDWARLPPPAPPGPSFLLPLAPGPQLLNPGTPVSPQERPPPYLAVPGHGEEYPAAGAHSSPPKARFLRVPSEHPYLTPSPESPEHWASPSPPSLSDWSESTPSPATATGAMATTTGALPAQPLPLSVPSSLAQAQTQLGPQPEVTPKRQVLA
Chain of Pro-neuregulin-1, membrane-bound isoform (Homo sapiens) (Q02297 whole entry, looked up, the tested form may be a part, canonical isoform): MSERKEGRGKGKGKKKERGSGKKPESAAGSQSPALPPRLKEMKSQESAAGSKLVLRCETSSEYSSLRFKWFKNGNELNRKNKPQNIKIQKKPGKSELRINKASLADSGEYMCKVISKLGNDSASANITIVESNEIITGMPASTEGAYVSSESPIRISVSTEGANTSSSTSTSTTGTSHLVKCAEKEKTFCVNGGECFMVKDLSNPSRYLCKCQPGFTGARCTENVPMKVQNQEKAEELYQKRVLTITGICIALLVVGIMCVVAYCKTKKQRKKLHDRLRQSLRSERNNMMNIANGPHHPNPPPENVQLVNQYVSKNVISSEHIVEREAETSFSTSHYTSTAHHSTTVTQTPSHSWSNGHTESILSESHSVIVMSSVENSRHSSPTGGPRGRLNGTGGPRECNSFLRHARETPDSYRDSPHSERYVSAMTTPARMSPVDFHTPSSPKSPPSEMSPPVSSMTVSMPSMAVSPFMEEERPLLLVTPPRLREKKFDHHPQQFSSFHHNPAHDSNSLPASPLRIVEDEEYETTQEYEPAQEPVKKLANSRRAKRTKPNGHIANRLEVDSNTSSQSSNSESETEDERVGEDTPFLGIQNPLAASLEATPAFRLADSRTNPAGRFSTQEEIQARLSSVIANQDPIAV

With `C=C(COC)/C(=C/C[C@@H](OC(C)=O)c1ccccc1OCCO)c1cc(C(=O)OC)ccc1OC`, the composite z-score in test [1] is 0.0503; in test [2], 0.377; in [3] it was -0.116; in test [4], 0.785; in test [5], -0.216; in test [6] it was 1.48. The composite z-score in [7] was 1.09; in [9], 0.0581; in test [10], -0.374; in test [11], 1.37; in test [15], 1.67; in test [17] it was -0.0873. The composite z-score in test [18] was 0.0363; in test [19], 0.455; in [20], -0.0141. Moreover, the z-score in test [8] is -0.657 (inactive); in test [12] it was 1.16 (inactive); in test [13], -0.145 (inactive); in test [14], -0.167 (inactive); in test [16], 0.174 (inactive).

For `COc1ccccc1CN1C(=O)c2ccccc2[C@@H](C(=O)NCCCN(C)C)[C@@H]1c1ccc(CO)cc1`, the composite z-score in test [1] was -0.192; in [2], 0.132; in test [3], -0.161; in test [4], 0.461; in [5] it was -0.203; in test [6], 0.648. For the same compound, the composite z-score is 0.695 in test [7]; 0.0644 in test [9]; -0.266 in [10]; -1.06 in test [11]; -1.07 in test [15]; -0.135 in test [17]. Further, the composite z-score in [18] is -0.649; in test [19], -0.784; in [20], -0.111. Besides, the z-score is -3.53 (inactive) in test [8]; -0.376 (inactive) in test [12]; -2.26 (inactive) in test [13]; -1.63 (inactive) in test [14]; 0.874 (inactive) in test [16].

`C=CCC(OC(C)=O)[C@@H]1[C@@H](N(Cc2ccc(-c3ccccc3)cc2)C(=O)c2ccc(C)cc2)c2cc(OCCCO)ccc2N1C(=O)c1ccc2ccccc2c1` (stereo not given in full): the composite z-score in test [1] is -0.233; in [2] it was 0.0822; in [3] it was -0.116; in test [4], -0.148; in test [5], -0.168; in [6], -0.138. Also, the composite z-score in test [7] is -0.405; in test [9], 0.482; in [10], -0.0427; in test [11], 0.0718; in [15], 0.327; in test [17] it was -0.173. For the same compound, the figures for the composite z-score in test [18], in test [19] and in [20] were 0.166, 0.305 and -0.139, respectively. Also, the z-score in test [8] was -2.01 (inactive); in [12] it was -2.33 (inactive); in test [13], -0.326 (inactive); in test [14], -0.693 (inactive); in [16], 1.34 (inactive).

In the case of `COCCn1c(C(=O)N2CCCC2)cc2c1C[C@H]1CN(C(=O)c3ccccc3)[C@@](Cc3ccccc3)(C(=O)OC)[C@@H]21`, the composite z-score worked out at 0.288 in [1]; 1.16 in test [2]; 0.576 in test [3]; 0.888 in test [4]; 1.11 in test [5]; 2.16 in test [6]. Besides, the composite z-score in test [7] came out at 1.42; in [9] it was 1.11; in test [10], 0.688; in test [11], 1.28; in test [15], 3.11; in test [17], 0.907. Also, the composite z-score in [18] is 0.386; in test [19], 0.805; in test [20], 0.827. The z-score in test [8] was 2.7 (inactive); in test [12] it was 0.448 (inactive); in test [13], 0.105 (inactive); in test [14], 0.573 (inactive); in test [16], 0.0508 (inactive).

On to `CCCC=C(CCC)[C@@H](NS(=O)(=O)c1ccc(Cl)cc1)c1ccccc1`, for which the composite z-score in [1] is 0.329; in [2], -0.558; in test [3], 0.106; in test [4], -0.243; in [5], 0.191; in test [6], -0.223. Besides, the composite z-score in test [7] is -0.358; in test [9], -0.0037; in [10], 0.0251; in test [11] it was 0.61; in test [15], 1.1; in test [17], -0.0916. The values for the composite z-score in test [18], in test [19] and in [20] were -0.135, -0.682 and -0.125, respectively. Moreover, the z-score in test [8] was 0.909 (inactive); in [12] it was 0.286 (inactive); in [13], 0.319 (inactive); in test [14], 1.61 (inactive); in [16], -0.829 (inactive).
